Source: PubChem BioAssay
Mac1 fbg enh – increases human CD11b/CD18 adhesion to fibrinogen | actives 0.07% (n = 93,000) | P05107+P11215 | AID 1499 | activation, % at 10 µM | K562 CD11b/CD18 adhesion to fibrinogen, ATPlite luminescence;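 active means 10 µM primary screen giving 50% or more activity, confirmed by 40% or more on retest at that dose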
Mac1 fbg inh – CD11b/CD18-fibrinogen binding inhibition | P05107+P11215 | K562 CD11b/CD18 adhesion to fibrinogen, ATPlite luminescence; Mn2+ added to activate the integrin | inhibition, % at 10 µM | actives 0.54% (n = 93,000) | AID 1497;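 active means primary inhibition of 50% or more at 10 µM, then 40% or more on retest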
CYP2C19 inh – blocks human cytochrome P450 2C19; inhibition, % at 5 µM; P33261; actives 21% (n = 96,000); CYP2C19 Supersomes, luciferin-H EGE luminescence, 30 min;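 active means CYP2C19 inhibition above a set limit at 5 µM in the primary screen, cut at about 50% in these data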;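 further: plate controls were negative control wells for no effect and 2.5 mM tranylcypromine positive control for full effect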
Target sequence (P33261 whole entry, looked up): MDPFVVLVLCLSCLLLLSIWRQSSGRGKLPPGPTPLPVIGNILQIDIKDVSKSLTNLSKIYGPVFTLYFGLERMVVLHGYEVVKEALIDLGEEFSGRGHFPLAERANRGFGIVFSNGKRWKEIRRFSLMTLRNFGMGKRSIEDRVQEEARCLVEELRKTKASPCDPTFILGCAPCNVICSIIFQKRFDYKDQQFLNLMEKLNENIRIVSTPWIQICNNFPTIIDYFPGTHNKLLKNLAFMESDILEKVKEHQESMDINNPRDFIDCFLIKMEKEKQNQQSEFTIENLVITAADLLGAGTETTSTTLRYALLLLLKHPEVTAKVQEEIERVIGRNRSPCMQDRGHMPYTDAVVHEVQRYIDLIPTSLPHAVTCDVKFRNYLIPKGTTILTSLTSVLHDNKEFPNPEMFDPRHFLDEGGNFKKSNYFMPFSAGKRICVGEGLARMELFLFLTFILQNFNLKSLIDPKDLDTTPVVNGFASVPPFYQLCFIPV
CYP2C9 inhib – inhibitors of human CYP2C9; inhibition, % at 5 µM; actives 20% (n = 96,000); P11712; CYP2C9 Supersomes, luciferin-H conversion, luminescence; AID 777;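 active means blocking of liver enzyme CYP2C9 beyond about 50% at 5 µM, limit read from the data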
CYP2C19 activ – increases human CYP2C19 enzyme activity | 96,000 tested, under 10 active | recombinant CYP2C19, luciferin-H EGE luminescence; stronger effect = higher value; 0 = fully inhibited enzyme, 1 = untreated enzyme | activation factor at 5 µM;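 active means activation factor of at least 2 at 5 µM in the primary screen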;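 further: 0 = wells with 2.5 mM tranylcypromine and 1 = vehicle-only wells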
CYP2C9 act – CYP2C9 (human) activation; actives 1.4% (n = 96,000); recombinant CYP2C9, luciferin-H conversion, luminescence; stronger effect = higher value; factor 1 = untreated enzyme, 0 = blocked; P11712; activation factor at 5 µM;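 active means activation factor of 2 or more for CYP2C9 at a 5 µM dose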;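 further: 0 = sulfaphenazole-blocked wells and 1 = vehicle-only wells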
Active calls of the source: *; · = no result given. Only some compounds are listed: those with a hit (about 28% of all), similar ones and a draw of the others.

SMILES	Mac1 fbg enh	Mac1 fbg inh	CYP2C19 inh	CYP2C9 inhib	CYP2C19 activ	CYP2C9 act
O=C(O)C1CC1C(=O)N1CCN(c2ccc(Cl)c(Cl)c2)CC1 (stereo not drawn)	-2	-8	-2	-11	1	1.1
Cc1nn(C(C)C(=O)NCC2CCCO2)c(=O)c2cc3occc3n12 (stereo not drawn)	-6	-1	3	-14	1	1.1
CCOc1ccc2nc(NC(=O)CSC3=NCCS3)sc2c1	-5	4	20	25	0.8	0.7
CNc1ccc(C(O)(C(F)(F)F)C(F)(F)F)cc1C(O)(C(F)(F)F)C(F)(F)F	-1	19	75*	53*	0.3	0.5
Cc1ccnc(NC(=O)CCC2COc3ccccc3O2)c1 (stereo not drawn)	1	-8	82*	55*	0.2	0.5
Cc1ccc(C2CC(c3ccccc3OC(F)F)Nc3ncnn32)cc1 (stereo not drawn)	-2	-7	27	8	0.7	0.9
COc1ccccc1-n1c(SCC(N)=O)nnc1-c1ccccc1	4	-24	10	-2	0.9	1
Clc1ccc(-n2cccc2/C=N/n2cnnc2)cc1	-2	0	57*	56*	0.4	0.4
Cc1ccccc1CN(c1ccc(C(=O)N2CCCC2)cc1)S(C)(=O)=O	6	-47	18	21	0.8	0.8
O=C(CSc1ncccc1-c1nc2ccccc2[nH]1)N1CCN(c2ccccc2F)CC1	3	45	11	19	0.9	0.8
O=C(CCC1CCCCC1)NCc1ccncc1	5	-19	89*	47	0.1	0.5
CC(C)(C)CC(=O)O/N=C(\N)c1ccccn1	-6	5	·	·	·	·
CC(C)N(Cc1nc(-c2ccc(Cl)cc2)no1)C(=O)c1cccs1	0	42	78*	89*	0.2	0.1
O=C(CSc1nnc(-c2ccco2)n1Cc1ccccc1)c1ccc(F)cc1	1	-9	96*	92*	0	0.1
O=C(CCC1CCCC1)c1c(O)c2ccccc2oc1=O	-9	88*	0	26	1	0.7
Cc1occc1C(=O)N/N=C/c1cccs1	0	14	42	15	0.6	0.9
CC(c1ccccc1)n1cc(C(=O)NCc2ccncc2)nn1 (stereo not drawn)	-1	-22	31	81*	0.7	0.2
Cc1ccc(NC(=O)CN(C)S(=O)(=O)c2cccc3nsnc23)cc1	0	-3	28	77*	0.7	0.2
C=CC(C)Sc1nc2c(c(=O)n(C)c(=O)n2C)n1Cc1ccccc1Cl (stereo not drawn)	-2	-14	6	13	0.9	0.9
Cc1ccc(NS(=O)(=O)c2cc(C(=O)NCCSc3ccc(C)cc3)ccc2C)cc1	·	·	67*	78*	0.3	0.2
O=C1NCCCC1C(=O)N/N=C/c1ccccc1 (stereo not drawn)	1	-37	-6	-13	1.1	1.1
CCC1CCC2(CC1)NNC(=S)NN2	1	-11	33	19	0.7	0.8
COC(=O)Cn1cnc2sc(C)c(S(=O)(=O)N3CCN(c4ccccc4OC)CC3)c2c1=O	-8	-2	27	51*	0.7	0.5
Cc1cc(C(=O)NCCCn2ccnc2)cs1	-5	-14	88*	66*	0.1	0.3
O=C(c1ccco1)N1N=C(c2cccs2)CC1c1ccc(F)cc1 (stereo not drawn)	8	2	30	44	0.7	0.6
SMILES	Mac1 fbg enh	Mac1 fbg inh	CYP2C19 inh	CYP2C9 inhib	CYP2C19 activ	CYP2C9 act
COc1ccc(N=C2S/C(=C\c3ccc(N4CCOCC4)o3)C(=O)N2CCc2c[nH]c3ccccc23)cc1	·	·	32	64*	0.7	0.4
Cc1noc(C)c1C(=O)NCc1ccccc1	-2	-24	18	-15	0.8	1.1
O=C(NC1CCCCC1)NC1CCN(S(=O)(=O)c2ccc3c(c2)OCCO3)CC1	-3	-16	-7	-15	1.1	1.1
Cc1oc(-c2cccs2)nc1CS(=O)CC(=O)NCCCN1CC(C)CC(C)C1 (stereo not drawn)	0	-1	3	69*	1	0.3
O=C(Nc1ccc(Br)cc1F)c1sccc1-n1cccc1	0	18	-14	-6	1.1	1.1
CCOc1ccc(C2C=C(c3ccc(C)cc3)Nc3nnnn32)cc1 (stereo not drawn)	-5	5	83*	84*	0.2	0.2
O=C(NC1CCCCC1)C1CC=CCC1C(=O)OCC(Cl)=C(Cl)Cl (stereo not drawn)	·	·	17	34	0.8	0.7
COc1cccc(NC(=O)CNC(=O)c2ccccc2)c1	0	-14	50*	46	0.5	0.5
c1ccc(-c2nnc(CN3CCC4(CC3)OCCO4)o2)cc1	0	-10	53*	3	0.5	1
N#Cc1c(NC(NC(=O)c2ccco2)C(=O)c2ccccc2)sc2c1CCCC2 (stereo not drawn)	-4	-3	16	76*	0.8	0.2
COc1ccccc1CNC(=O)CCSCc1cccc(Cl)c1	7	10	·	·	·	·
CS(=O)(=O)N1Cc2ccccc2CC1C(=O)Nc1ccccc1C(N)=O (stereo not drawn)	-1	6	5	9	0.9	0.9
O=C(CNC(=O)c1cccc(OC(F)F)c1)OCc1cc(=O)n2cc(Br)ccc2n1	12	-3	·	·	·	·
CS(=O)(=O)N(CC(=O)N1CCC(C(N)=O)CC1)c1ccc(Oc2ccccc2)cc1	-2	-3	-10	3	1.1	1
COc1cc(NC(=O)COC(C)=O)c(C)cc1[N+](=O)[O-]	1	-13	·	·	·	·
CC(=O)OC(Cn1ccnc1)c1ccccc1 (stereo not drawn)	1	-6	22	18	0.8	0.8
O=C(c1cccs1)N1N=C(c2ccccc2)CC1c1ccccc1 (stereo not drawn)	-1	-28	68*	95*	0.3	0.1
COc1ccc(C)cc1S(=O)(=O)NC1CCCC1	2	-14	83*	26	0.2	0.7
O=C(Nc1ccc2c(c1)CCC2)C1COc2ccccc2O1 (stereo not drawn)	-1	9	95*	-1	0	1
CCCCn1c(SCC(=O)Nc2cc(C)on2)nnc1-c1ccco1	-6	5	17	4	0.8	1
COc1ccccc1NC(=S)NNC(=O)c1c(Cl)c(C)nn1C	·	·	7	66*	0.9	0.3
Nc1cc2c([N+](=O)[O-])cccc2o1	-1	13	-11	14	1.1	0.9
CCOc1ccc2nc(-c3ccccc3)nc(SCC(=O)Nc3ncc(C)s3)c2c1	26	-16	-3	4	1	1
O=C(NC1CCN(C(=O)NCc2ccccc2)CC1)c1ccco1	-1	-11	4	-2	1	1
